40 compounds from PubChem BioAssay (NCATS) can be followed below.

“And” between values parts separate entries of the source, which are not always exact repeats. Identical values can stand only once. Inconclusive results are not listed. A structure can be active in one record and inactive in another. The source made the active and inactive calls. Calls follow the shape of the dose curve; as a rule, active = well fitted cell-killing curve with a large enough effect; inconclusive = small, poorly fitted or top-dose-only effect, or effect the other way; inactive = no such curve, though single readings can be large or run the other way.
Potency is read from the fitted curve at half-maximal effect.

The first assay can be described thus: Viability qHTS for spleen associated tyrosine kinase inhibitor (SYKi) naive MV4-11 cells (AID 1963823). Also: nearly all actives have a fitted effect of over 40% in size. Particulars: MV4-11 AML viability, CellTiter-Glo luminescence, 72 h; series mostly up to 45 µM; viability (% of control): at the top concentration. An outline of the steps: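 Seeding of 500 SYKi-naive MV4-11 cells per well onto pre-dispensed compounds preceded a 72 hr incubation at 37 C. Luminescent CellTiter-Glo signal, read after 10 min at room temperature, reflected viable cells.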
On the technique in general: Quantitative high-throughput screening tests each substance at several concentrations.
Take `Cc1cn(-c2cc(NC(=O)c3ccc(C)c(Nc4nccc(-c5cccnc5)n4)c3)cc(C(F)(F)F)c2)cn1`: the Potency entry is “inactive and 2.35 µM (active)”.
Regarding `CC(C)C(=O)Nc1ncc(-c2cc(C(F)F)nn2-c2c(Cl)cccc2Cl)s1`, the Potency is 18.6 µM (active).
As to `CNC1CCC(N(Cc2cccc(-c3ccncc3)c2)C(=O)c2sc3c(F)ccc(F)c3c2Cl)CC1` (stereo unspecified), the Potency was 2.63 µM (active) and 8.2 µM (active).
On the same count and under the same terms, under `O=C(Nc1ncc(SCCN2CCCC2)s1)[C@]1(c2ccc(S(=O)(=O)C3CC3)cc2)C[C@@H]1C1CCCCC1` stands 2.59 µM (active).
As for `CCC[C@H](N[C@@H](C)C(=O)N1[C@@H]2CCCC[C@H]2C[C@H]1C(=O)O)C(=O)OCC`, the “viability (% of control)” value is 75.5% (inactive).
In the case of `CNC(=O)Nc1ccc(-c2nc(N3CC4CCC(C3)O4)c3cnn(C4CCC5(CC4)OCCO5)c3n2)cc1`, the Potency is 0.0742 µM (active).

Another assay can be described thus: Viability qHTS for spleen associated tyrosine kinase inhibitor (SYKi) drug resistant MV4-11 cells (AID 1963824). Also: nearly all actives have a fitted effect of over 35% in size. To be noted: SYKi-resistant MV4-11 viability, CellTiter-Glo, 72 h; series mostly up to 45 µM; viability, % of control: at the top concentration. An outline of the steps: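 SYK inhibitor-resistant MV4-11 AML cells, 500 per well, added to predispensed compounds and incubated 72 hr at 37 C, 5% CO2. Viability measured by CellTiter-Glo luminescence after 10 min at room temperature.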
For `C=CC(=O)Nc1cccc(Oc2nc(Nc3ccc(N4CCN(C)CC4)cc3OC)ncc2Cl)c1`, the Potency is 2.06 µM (active) and 2.95 µM (active).
With `CS(=O)(=O)CCNCc1ccc(-c2ccc3ncnc(Nc4ccc(OCc5cccc(F)c5)c(Cl)c4)c3c2)o1`, the Potency is 16.8 µM (active) and 8.2 µM (active) and 11.8 µM (active).
In the case of `CC(=O)OCCN1C(=O)c2c(C)nc3ccc(S(=O)(=O)N4CCOCC4)cc3c2C1=O`, the “viability, % of control” value is 115% (inactive).
Turning to `Cc1ccc(C(=O)N(CCCN)[C@@H](c2oc3cc(Cl)ccc3c(=O)c2Cc2ccccc2)C(C)C)cc1`, the Potency was 0.0083 µM (active).
As for `CC(C)(S)[C@@H](N)C(=O)O`, the viability, % of control was 89% [at 4.97 µM] (inactive).
`NC1(C(=O)N[C@@H](CCO)c2ccc(Cl)cc2)CCN(c2ncnc3[nH]ccc23)CC1`: the Potency is 0.651 µM (active).
Same read-out and setting: then `COc1cc(C(C)C)c2c(c1)S(=O)(=O)N(COc1cc(=O)n3cccc(OCCN4CCCCC4)c3n1)C2=O`, with 11.8 µM (active); and `CC1(C)[C@H](C(=O)O)N2C(=O)C[C@H]2S1(=O)=O`, with “inactive”; and `C#Cc1cccc(Nc2ncnc3cc(OCCOC)c(OCCOC)cc23)c1`, with 6.68 µM (active) and 2.31 µM (active).
Still for that read-out and setting: under `COc1cc2c(cc1-c1c(C)noc1C)ncc1[nH]c(=O)n([C@H](C)c3ccccn3)c12` stands 0.259 µM (active).
Consider `Cn1c(NCCN(CCO)CCCc2ccc([N+](=O)[O-])cc2)cc(=O)n(C)c1=O`, for which the Potency entry was “inactive”.
Turning to `CN1CCC(=C2c3ccccc3CCc3sccc32)CC1`, the Potency is 18.6 µM (active).
Take `CCOc1cc(N2CCC(O)CC2)ccc1Nc1ncc2c(n1)N(C)c1ccccc1C(=O)N2C`: the Potency was 1.03 µM (active).
Still for that read-out and setting: under `CCOc1ccc(Nc2nc(-c3c(C)nc4ccccn34)cs2)cc1` stands 41.1 nM (active) and 29.5 nM (active); under `c1cncc(CN2CCC(n3ncc4c(N5CCOCC5)nc(-c5ccc6[nH]ccc6c5)nc43)CC2)c1`, 1.84 µM (active) and 1.86 µM (active); under `NCC(=O)Nc1ccc(-n2nc(C(F)(F)F)cc2-c2ccc3c(ccc4ccccc43)c2)cc1`, 2.91 µM (active) and 4.68 µM (active).
As to `CN(C)c1ccc(C(=O)NCCCCCCC(=O)NO)cc1`, the Potency is 0.742 µM (active).
For `CCc1nc(N)nc(N)c1-c1ccc(Cl)cc1`, the Potency is 3.76 µM (active) and 2.63 µM (active).
For the compound `CC(C)(O)c1cc2nc(-c3cnc(N)nc3)nc(N3CCOCC3)c2s1`, the Potency is 1.16 µM (active).
With `CCCCCNC(=O)N1CCC(CN(Cc2ccc(Cl)cc2)Cc2ccc([N+](=O)[O-])s2)C1` (stereo unspecified), the Potency is 13.2 µM (active).
As to `Cc1cccc(-c2[nH]c(C(C)(C)C)nc2-c2ccc3nccnc3c2)n1`, the Potency was 18.6 µM (active) and 1.3 µM (active).
Take `Nc1ccc(C(=O)Nc2cccc(-c3nc(N4CCOCC4)c4oc5ncccc5c4n3)c2)cn1`: the Potency was 3.66 µM (active).
With `CN1CCN(c2ncc(-c3cc(Cl)cc(Cl)c3Cl)c(N)n2)CC1`, the Potency was 16.6 µM (active).
With `NC(=O)N1CCC(CC(=O)N2CCC([C@H]3c4ncc(Br)cc4CCc4cc(Cl)cc(Br)c43)CC2)CC1`, the Potency was 4.17 µM (active).
Regarding `CC(C)Nc1cc(-c2c[nH]c(C(=O)N[C@H](CO)c3cccc(Cl)c3)c2)c(Cl)cn1`, the Potency is 1.64 µM (active) and 2.63 µM (active).
Take `N#Cc1c(NC(=O)c2cccc3ccccc23)sc2c1CCCC2`: the Potency was 0.186 µM (active).
As to `CCn1nnc2c(N3CCOCC3)nc(-c3ccc(NC(=O)Nc4ccc(C(=O)N5CCN(C)CC5)cc4)cc3)nc21`, the Potency is 29.1 nM (active) and 46.8 nM (active).
`CC1=C[C@@H]2[C@@H]([C@@H](O)C[C@@]3(C)[C@H]2C[C@@H](C)[C@]3(O)C(=O)CO)[C@@]2(C)Cc3cnn(-c4ccccc4)c3C=C12`: the Potency was 1.03 µM (active).
The same measure, in the same setting: then `O=C(NC[C@H](O)CO)c1ccncc1Nc1ccc(I)cc1F`, with 0.166 µM (active); and `Cc1cnc(C(=O)NCCc2ccc(S(=O)(=O)NC(=O)NC3CCCCC3)cc2)cn1`, with “inactive”; and `Cc1cc(C(=O)N2CCN(c3cccc(Cl)c3)CC2)n(-c2ccccc2)n1`, with 1.46 µM (active).
Consider `COc1cc2ncnc(Nc3ccc(F)c(Cl)c3)c2cc1OCCCN1CCOCC1`, for which the Potency is 6.68 µM (active) and 3.66 µM (active).
Regarding `Cc1ccc(S(=O)(=O)OCC(=O)Nc2ccc(C(=O)O)c(O)c2)cc1`, the “viability, % of control” value is 92.3% (inactive).
With `O=C(c1ccc(OCCN2CCCCC2)cc1)c1c(-c2ccc(O)cc2)sc2cc(O)ccc12`, the Potency was 13.3 µM (active) and 16.6 µM (active) and 10.3 µM (active).
Consider `Cc1cn(-c2cc(NC(=O)c3ccc(C)c(Nc4nccc(-c5cccnc5)n4)c3)cc(C(F)(F)F)c2)cn1`, for which the Potency entry is “inactive and 4.68 µM (active)”.
For `CC(C)C(=O)Nc1ncc(-c2cc(C(F)F)nn2-c2c(Cl)cccc2Cl)s1`, the Potency was 13 µM (active).
Consider `CNC1CCC(N(Cc2cccc(-c3ccncc3)c2)C(=O)c2sc3c(F)ccc(F)c3c2Cl)CC1` (stereo unspecified), for which the Potency was 8.33 µM (active) and 7.31 µM (active).
In the case of `O=C(Nc1ncc(SCCN2CCCC2)s1)[C@]1(c2ccc(S(=O)(=O)C3CC3)cc2)C[C@@H]1C1CCCCC1`, the Potency was 2.59 µM (active).
Regarding `CCC[C@H](N[C@@H](C)C(=O)N1[C@@H]2CCCC[C@H]2C[C@H]1C(=O)O)C(=O)OCC`, the “viability, % of control” value is 97.7% (inactive).
Consider `CNC(=O)Nc1ccc(-c2nc(N3CC4CCC(C3)O4)c3cnn(C4CCC5(CC4)OCCO5)c3n2)cc1`, for which the Potency is 0.166 µM (active).
